IDE exosite FP: exo-site inhibitors of human insulin-degrading enzyme; purified IDE, FL-6b probe fluorescence polarization; stronger effect = lower value; z-score at 20 µM; P14735; 17,000 compounds, 6.3% hits;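 active = z-score of -3 or lower, meaning strong loss of probe binding signal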;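 also: His-tagged human IDE residues 42-1019 made in E. coli with 30 nM FL-6b probe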
Starred values were filed as active, the others as inactive; ! = not active in a repeat. The sample as a whole holds a higher share of hits than the screen did.

SMILES	IDE exosite FP
O=C(c1cccnc1)N1CC(=O)N2[C@H](CO)[C@@H](c3ccc(/C=C/c4ccccc4)cc3)[C@H]2C1	-5.4*
COc1cccc(C#Cc2ccc([C@@H]3[C@@H](CO)N4C(=O)CN(C(=O)Cc5cccnc5)C[C@H]34)cc2)c1	-2.3
Cc1ccccc1-c1ccc([C@@H]2[C@@H](CO)N3CCCCN(C(=O)CN4CCOCC4)C[C@@H]23)cc1	-8*
O=C(Nc1ccc(F)cc1)N1CCCCN2[C@H](CO)[C@H](c3ccc(C#CC4CC4)cc3)[C@@H]2C1	0.79
O=S(=O)(c1ccc(-c2ccccc2)cc1)N1C[C@@H]2N[C@H](C1)C2c1ccc(-c2ccncc2)cc1 (stereo partly drawn)	1.1
O=C(C1CCCCC1)N1CC(=O)N2[C@H](C1)[C@@H](c1ccc(C#CCc3ccccc3)cc1)[C@@H]2CO	1.7
CC(=O)NC[C@H]1[C@@H](c2ccc(C#C[C@@H](C)O)cc2)[C@@H](CO)N1Cc1ccccn1	-0.39
CN1C(=O)c2cc(NS(C)(=O)=O)ccc2OC[C@@H]2O[C@@H](CC(=O)NCc3ccccc3)CC[C@@H]21	-1.1
O=S(=O)(c1ccc(F)cc1)N1C[C@@H]2N[C@H](C1)C2c1ccc(/C=C/c2ccccc2)cc1 (stereo partly drawn)	0.82
COc1ccccc1-c1ccccc1[C@@H]1[C@H](C#N)N(C(=O)CN(C)C)[C@H]1CO	-0.82
CC(=O)N1CC(=O)N2[C@H](CO)[C@@H](c3ccc(C#Cc4cccnc4)cc3)[C@H]2C1	1.5
COc1ccc(-c2ccc([C@@H]3[C@@H](CO)N(C(=O)C4CCCCC4)[C@H]3C#N)cc2)cc1	1.6
CCC(=O)N1CC(=O)N2[C@H](CO)[C@H](c3ccc(C#Cc4cccc(OC)c4)cc3)[C@@H]2C1	-8.7*
O=C(Nc1ccc2c(c1)OCO2)N1[C@@H]2CNC[C@H]1C2c1ccc(-c2cccnc2)cc1 (stereo partly drawn)	-2.1
COc1ccccc1NC(=O)N1C[C@H]2[C@@H](c3ccccc31)[C@H](CO)N2C(=O)C1CCCC1	1.6
CCC(=O)N(CC)C[C@@H]1[C@@H](c2ccc(-c3cccnc3)cc2)[C@H](CO)N1C(C)=O	0.82
COCC(=O)N1CC(=O)N2[C@H](CO)[C@@H](c3ccc(C#Cc4cccc(OC)c4)cc3)[C@@H]2C1	-4.5*
CCC(=O)N1[C@H](CO)[C@H](c2ccc(-c3cccc(OC)c3)cc2)[C@H]1CNC(C)=O	1.2
O=C(c1ccccc1)N(CC1CCC1)C[C@@H]1N[C@H](CO)[C@@H]1c1ccccc1	-1
O=C(c1cccnc1)N1CC(=O)N2[C@H](CO)[C@H](c3ccc(/C=C/c4ccccc4)cc3)[C@@H]2C1	-10*
Cc1cccc(-c2ccc([C@H]3[C@H]4CN(C(=O)c5cccnc5)CC(=O)N4[C@H]3CO)cc2)c1	-2.8
CCCC#Cc1ccc([C@@H]2[C@H](CO)N3CCCCN(Cc4cccnc4)C[C@@H]23)cc1	0.86
COc1cccc(C#Cc2ccc([C@H]3[C@H]4CN(C(=O)C5CC5)CC(=O)N4[C@H]3CO)cc2)c1	-7.3*
O=C(CN1CCOCC1)N1CCCCN2[C@H](CO)[C@@H](c3ccc(-c4ccccc4F)cc3)[C@@H]2C1	-3.6*
N#C[C@H]1N[C@@H](CO)[C@H]1c1ccc(C#Cc2ccccc2F)cc1	-4*
SMILES	IDE exosite FP
Cc1cccc(-c2ccc([C@H]3[C@@H](CO)N4CCCCN(S(=O)(=O)c5ccccc5C)C[C@H]34)cc2)c1	-0.56
O=C(Nc1ccccc1)N1CC(=O)N2[C@H](CO)[C@@H](c3ccc(C#Cc4cccnc4)cc3)[C@@H]2C1	3.7
Cc1ccc(NC(=O)Nc2ccc3c(c2)C(=O)N(C)[C@@H]2CC[C@@H](CC(=O)NCC(F)(F)F)O[C@H]2CO3)cc1	-0.86
Cc1ccccc1-c1ccc(C2[C@@H]3CN(Cc4ccc5c(c4)OCO5)C[C@H]2N3)cc1 (stereo partly drawn)	-4.3*!
OC[C@H]1[C@@H](c2ccc(-c3ccc(F)cc3)cc2)[C@H]2CN(CCC(F)(F)F)CCCCN21	1.7
O=C(C[C@H]1CC[C@H]2[C@@H](COC[C@@H](O)CN2S(=O)(=O)c2cccc(Cl)c2)O1)NC1Cc2ccccc2C1	-0.31
O=C(Nc1ccc2c(c1)[C@H]1C[C@@H](CC(=O)N3CCc4ccccc4C3)O[C@@H](CO)[C@H]1O2)c1ccc2c(c1)OCO2	-1
Cc1cccc(-c2ccc([C@H]3[C@@H](CO)N4CCCCN(C(=O)c5cccnc5)C[C@H]34)cc2)c1	-17*
OC[C@@H]1[C@@H](c2ccc(-c3ccccc3F)cc2)[C@H]2CN(Cc3cncnc3)CCCCN12	0.86
C/C=C/c1ccc([C@H]2[C@@H](CO)N(C(C)=O)C23CN(C(=O)NC2CCCCC2)C3)cc1	0.49
CS(=O)(=O)N1[C@H](CO)[C@H](c2ccc(-c3ccccc3F)cc2)[C@@H]1C#N	-1.3
COc1ccccc1NC(=O)N1CC(=O)N2[C@@H](CO)[C@H](c3ccc(C#CCC(C)C)cc3)[C@@H]2C1	1.9
COCC#Cc1ccc([C@@H]2[C@H]3CN(C(=O)Nc4cc(F)ccc4F)CC(=O)N3[C@H]2CO)cc1	-0.91
